Compound activity: PubChem BioAssay, National Center for Advancing Translational Sciences (NCATS)
Vif-A3G inh – inhibitors of Vif-APOBEC3G interaction | Q9HC16 | HeLa A3G-eYFP + Vif (tagged APOBEC3G with the HIV-1 protein that degrades it), YFP fluorescence, overnight | AID 602310 | 410,000 tested, 0.076% active | Potency, µM (top dose mostly 46.1 µM), without a hit: at the top dose activity, negative = active, most hits filed as inhibitors; note: % is set by controls: 0 for no effect and ±100 for the full control effect; nearly all actives have a fitted effect of over 60% in size
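HeLa cells stably expressing Vif and C-terminally eYFP-tagged A3G, seeded overnight at 37 deg C, then exposed to compound by pintool overnight at 37 deg C. Rise in yellow fluorescence (Ex 488/Em 500-530, Acumen) marks blocked Vif-driven A3G degradation.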
Vif-A3F inh – Vif-A3F binding inhibition. HeLa A3F-eYFP + Vif (tagged APOBEC3F with the HIV-1 protein that degrades it), YFP fluorescence increase. Potency, µM (doses to about 46.1 µM), for inactives: top-dose activity, negative = active. 390,000 tested, 0.2% active. AID 602313; note: % of control where 0% means no effect; nearly all actives have a fitted effect of over 65% in size
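Fluorescence increase (Ex 488/Em 500-530) after overnight compound treatment at 37 deg C flags inhibition of Vif-driven A3F-eYFP loss in stable HeLa A3F-eYFP/Vif cells seeded overnight beforehand.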
Rango dissoc inh – inhibition of RanGTP-driven Rango-importin beta dissociation; AID 540253; Potency, µM (doses to about 46.1 µM), for inactives: at the highest dose activity change, negative = inhibition; Biochemical FRET Rango-importin beta, RanGTP-induced dissociation; O95149+P62826; 340,000 tested, 0.071% active; calls by dose curve; note: % of control where 0% means no effect; nearly all actives have a fitted effect of over 45% in size
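FRET read at 45 min, room temperature: inhibitors block the CFP/YFP signal rise when RanGTP (0.6 uM Ran, 2 mM GTP, 0.2 uM RCC1) frees Rango (0.1 uM) from importin beta (0.25 uM). Pre-read after 5 min compound exposure flags interference.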
Eya2 phos inh – inhibitors of human Eya2 phosphatase activity. 330,000 tested, 0.006% active. recombinant Eya2, OMFP fluorescence dephosphorylation (OMFP is methylfluorescein phosphate). O00167. Potency, µM (doses to about 76.9 µM), without a hit: at the highest dose activity, negative = inhibition, hits mostly inhibitors; note: % is set by controls: 0 for no effect and ±100 for the full control effect
Target sequence (O00167 whole entry, looked up): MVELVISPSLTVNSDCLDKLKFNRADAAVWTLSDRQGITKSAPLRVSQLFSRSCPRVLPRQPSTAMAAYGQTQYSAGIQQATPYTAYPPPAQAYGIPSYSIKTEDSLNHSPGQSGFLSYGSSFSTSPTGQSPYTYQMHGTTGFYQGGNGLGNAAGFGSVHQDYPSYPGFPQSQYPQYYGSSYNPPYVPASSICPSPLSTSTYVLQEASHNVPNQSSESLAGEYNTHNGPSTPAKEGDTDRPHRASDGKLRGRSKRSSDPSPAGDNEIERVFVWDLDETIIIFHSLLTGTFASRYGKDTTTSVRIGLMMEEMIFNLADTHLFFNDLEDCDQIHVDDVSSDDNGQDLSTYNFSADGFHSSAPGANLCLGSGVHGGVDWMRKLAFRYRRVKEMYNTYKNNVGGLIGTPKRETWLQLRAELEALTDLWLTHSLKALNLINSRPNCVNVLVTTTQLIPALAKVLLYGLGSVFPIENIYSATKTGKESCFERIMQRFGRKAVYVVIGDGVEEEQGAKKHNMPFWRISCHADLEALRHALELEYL
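Eya2 protein (added as 0.2 uM solution) was preincubated with compound for 10 min at ambient temperature in 50 mM HEPES pH 7.5, 50 mM NaCl, 5 uM MgCl2, 0.05% BSA, 1 mM DTT. OMFP (added at 50 uM) then reacted 10 min; fluorescence read at 485/525 nm.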
S-ASM inh – human S-ASM enzyme inhibition; placental ASM, HMU-PC fluorogenic substrate, 60 min; P17405; 340,000 tested, 0.006% active; Potency, µM (titrated, usually from 57.5 µM), without a hit: at the top dose activity change, negative = inhibition, hits mostly inhibitors
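qHTS format. ASM enzyme prepared from human placenta hydrolyses the fluorogenic substrate HMU-PC0 (9 uM final) over 60 min at 37 °C after a 10 min compound preincubation.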
Rango-impB inh – Rango-importin beta binding inhibition; Potency, µM (titrated, usually from 92.2 µM), inactives show top-dose inhibition of complex formation; 340,000 tested, 0.031% active; AID 540263; Rango CFP/YFP FRET sensor + importin beta, 45 min; Q14974; calls by dose curve;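 note: 0% = DMSO wells and 100% = buffer wells lacking importin beta; nearly all actives have a fitted effect of over 15% in size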
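Inhibition scored from the CFP 486 nm/YFP 530 nm FRET ratio 45 min after adding 0.125 microM importin beta to 50 nM Rango biosensor preincubated 5 min with compound (room temperature, PBS with DTT, Tween-20, BSA). No-importin wells as positive control.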
Starred values were filed as active, the others as inactive. Most compounds without a hit are left out; they make up all but 0.34% or so of the library. Unless noted, calls come from the whole dose curve; as a rule, active = well fitted curve in the direction sought with a large enough effect; inconclusive = small, poorly fitted or top-dose-only effect, or another doubt; inactive = no such curve, though single readings can be large; an effect the other way counts as inactive or inconclusive. Potency is the fitted concentration of half-maximal effect.

Screening O=C(O)c1cc(O)c2c(c1)[C@H]([C@H]1c3cc(C(=O)O)cc(O)c3C(=O)c3c(O[C@@H]4O[C@H](CO)[C@@H](O)[C@H](O)[C@H]4O)cccc31)c1cccc(OC3O[C@H](CO)[C@@H](O)[C@H](O)[C@H]3O)c1C2=O (stereo partly specified) returned Vif-A3G inh 1%, Vif-A3F inh -1%, Rango dissoc inh 18µM*, Eya2 phos inh -25%, S-ASM inh inconclusive and Rango-impB inh inconclusive.
Screening CC(C)(C)CC(C)(C)N=C1Nc2ccc(Cl)cc2NC12C[C@H]1CCC(=O)N3CC[C@@H](C2)[C@@H]13 (stereo partly specified) returned Vif-A3G inh -8%.
For CCCN1CCc2c(sc(NC(=S)NC(=O)c3ccccc3)c2C#N)C1 the results were Vif-A3G inh -30%, Vif-A3F inh 25µM*, Rango dissoc inh inconclusive, Eya2 phos inh 18%, S-ASM inh 1% and Rango-impB inh inconclusive.
Screening O=C1COc2ccc(C(=O)CSc3nc4ccccc4c(=O)n3-c3ccc(Cl)c(Cl)c3)cc2N1 returned Vif-A3G inh inconclusive, Vif-A3F inh 10µM*, Rango dissoc inh 2%, Eya2 phos inh 1%, S-ASM inh -4% and Rango-impB inh 6%.
COc1cc(C(=O)Nc2sc3c(c2C#N)CCN(C(C)=O)C3)cc(OC)c1OC was read as Vif-A3G inh inconclusive, Vif-A3F inh -4%, Rango dissoc inh inconclusive, Eya2 phos inh -20%, S-ASM inh 30% and Rango-impB inh inconclusive.
`COc1ccc(Cl)c(Cn2cnc3c(cnn3C(C)(C)C)c2=O)c1` gave Vif-A3G inh -2%.
Screening CC(=O)c1sc2nc(-c3cccs3)cc(C(F)(F)F)c2c1N returned Vif-A3G inh inconclusive, Vif-A3F inh 5µM*, Rango dissoc inh inconclusive, Eya2 phos inh 11%, S-ASM inh -1% and Rango-impB inh inconclusive.
`Cc1c(C#N)c(O)n(C)c(=O)c1N=Nc1ccc(S(N)(=O)=O)cc1` gave Vif-A3G inh 1%, Vif-A3F inh inconclusive, Rango dissoc inh -15%, Eya2 phos inh 10%, S-ASM inh -7% and Rango-impB inh 7%.
`COC(=O)c1sc2nc(CSc3ccc(Br)cc3)[nH]c(=O)c2c1C` gave Vif-A3G inh -4%, Vif-A3F inh 11µM*, Rango dissoc inh -3%, Eya2 phos inh -12%, S-ASM inh 3% and Rango-impB inh inconclusive.
`CCCN(CCC)c1ccc(/C=C/c2sc3ccccc3[n+]2CCCCI)cc1` gave Vif-A3G inh -26%.
`c1ccc2nccnc2c1` gave Vif-A3G inh -24%.
For Cc1ccnc2ccc([N+](=O)[O-])cc12 the results were Vif-A3G inh -5%.
`Oc1ccc(Br)cc1/C=N/n1c(C2CCCCC2)n[nH]c1=S` gave Vif-A3G inh -12%, Vif-A3F inh 0%, Rango dissoc inh 15µM*, Eya2 phos inh -12%, S-ASM inh -3% and Rango-impB inh inconclusive.
For CN(C)c1ccc(/C=C/c2ccnc3ccc4ccccc4c23)cc1 the results were Vif-A3G inh 6%.
For O=C(N/N=C/c1ccc(-c2ccc([N+](=O)[O-])cc2)o1)[C@H]1C[C@@H]1c1ccccc1 the results were Vif-A3G inh -6%, Vif-A3F inh 7.1µM*, Rango dissoc inh inconclusive, Eya2 phos inh 9%, S-ASM inh 16% and Rango-impB inh inconclusive.
